Measured values taken from PubChem BioAssay AID1894 (NMMLSC, 2009).
The campaign covered roughly 5,900 compounds. About 100 (1.7%) were called active. This is one part of a sample in which actives are shown more often than they occur. A number with no mark means an inactive call.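 How the source made its calls: active means binding response below 72% of control, or above a set upper limit, though filed actives all read lower; inactive means the rest.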

These compounds were tested against Mitogen-activated protein kinase kinase kinase 3 (Homo sapiens) (UniProt Q99759) (assay: blockers of MEK5-MEKK3 PB1 association – biochemical, bead multiplex flow cytometry, single concentration, wildtype, confirmation (AID 1894;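 further: 100% = DMSO only wells and 0% = binding blocked by excess unlabeled MEK5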)). Details: Alexa488-MEK5 binding to MEKK3, at 10 µM, active compounds read low.
Sequence of Mitogen-activated protein kinase kinase kinase 3 (Homo sapiens) (Q99759 whole entry, looked up): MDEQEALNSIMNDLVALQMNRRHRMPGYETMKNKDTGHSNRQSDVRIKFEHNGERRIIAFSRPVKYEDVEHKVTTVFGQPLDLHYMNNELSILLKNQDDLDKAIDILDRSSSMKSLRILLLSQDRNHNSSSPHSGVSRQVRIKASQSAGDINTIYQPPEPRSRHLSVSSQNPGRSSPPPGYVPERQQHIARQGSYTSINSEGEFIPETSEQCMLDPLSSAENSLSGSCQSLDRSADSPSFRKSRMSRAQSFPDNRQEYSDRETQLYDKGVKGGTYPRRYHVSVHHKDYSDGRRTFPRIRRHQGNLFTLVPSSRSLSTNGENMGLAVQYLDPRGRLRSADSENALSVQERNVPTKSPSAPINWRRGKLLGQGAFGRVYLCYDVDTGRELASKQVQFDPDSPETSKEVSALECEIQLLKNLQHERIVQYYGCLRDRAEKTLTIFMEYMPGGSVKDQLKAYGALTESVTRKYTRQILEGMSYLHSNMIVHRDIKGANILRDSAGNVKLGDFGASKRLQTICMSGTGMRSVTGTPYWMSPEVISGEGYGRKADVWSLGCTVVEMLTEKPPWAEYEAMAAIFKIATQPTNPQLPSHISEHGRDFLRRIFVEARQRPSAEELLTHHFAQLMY

Point of comparison: `CCC(C)OC(=O)C(C)Oc1ccc(-c2ccccc2)cc1` (configuration not stated), binding response (% of control) 108%. Against it:
- C=CCN(CC=C)S(=O)(=O)c1ccc(C(=O)Nc2sc3c(c2C(N)=O)CCCCC3)cc1 — lower, 100%
- Cc1ccc(N(CCC(=O)O)S(=O)(=O)c2cccc(C(F)(F)F)c2)cc1 — lower, 102%
- Cc1ccc(CNC(=O)Cn2c(=O)c3sccc3n(Cc3cccc([N+](=O)[O-])c3)c2=O)cc1 — lower, 102%
- COc1cccc(C2CC(c3ccccc3)=NN2S(=O)(=O)c2ccccc2)c1OC (configuration not stated) — lower, 100%
- O=C(Nc1ccn(Cc2ccccc2)n1)c1cccc(F)c1 — lower, 100%
- CCCCOC(=O)c1ccc(N2C(=O)CC(N3CCN(C/C=C/c4ccccc4)CC3)C2=O)cc1 (configuration not stated) — lower, 104%
- COc1cc(-c2nnc(Cn3cc(C(F)(F)F)ccc3=O)o2)cc(OC)c1OC — lower, 102%
- COc1cc(Br)c(-c2sc(Nc3ccccc3)n[n+]2-c2ccccc2)cc1OC — lower, 102%
- COc1cccc(/C(C)=N/Nc2ncc(Cl)cc2Cl)c1 — the same, 108%
- COc1cc(/C=C2\SC(=S)N(Nc3ncc(C(F)(F)F)cc3Cl)C2=O)cc(OC)c1OC — lower, 90%
- CCN(CC)CCOCCOc1ccc(Cl)c2ccccc12 — lower, 107%
- CCOc1ccc(NC(=O)Nc2cc(C)ccc2OC)cc1 — lower, 100%
- Cc1onc(-c2ccccc2Cl)c1C(=O)OCC(=O)c1ccccc1 — lower, 100%
- O=C(OCc1cc(Cl)ccc1OC(F)F)c1cccnc1 — lower, 97%
- O=c1c(/C=N/O)coc2ccc(Cl)cc12 — lower, 101%
- O=C(Nc1ccc(Cl)cn1)c1cnn2cccnc12 — lower, 105%
- CCOC(=O)c1sc2nc(C)nc(SCC(N)=O)c2c1C — higher, 109%
- COc1ccc(C(=O)C[n+]2ccc(C)cc2)cc1 — lower, 103%
- CCN1CCN(c2ccc(S(=O)(=O)N3CCCCC3)cc2NC(=O)Cc2c(Cl)cccc2Cl)CC1 — lower, 104%
- Cc1nn(-c2ccccc2)c(NC(=O)c2cccs2)c(-c2ccc(Cl)cc2)c1=O — lower, 101%
- Cc1cc(C(=O)OCC(=O)N2c3ccccc3NC(=O)C2(C)C)c(C)n1-c1ccccc1 — lower, 106%
- Cc1cccn2c(=O)c(/C=C3\SC(=S)N(CC(C)C)C3=O)c(NCCCOC(C)C)nc12 — lower, 86%
- C/C(CC(=O)NC(C)(C)C)=N\NC(=O)c1ccco1 — lower, 100%
- Cc1ccc(C(=O)N/C(=C/c2ccco2)C(=O)NCCc2c[nH]c3ccccc23)cc1C — lower, 105%
- Cn1c2ccccc2c(=O)c2c(=O)n(Cc3ccco3)c(COc3ccccc3)nc21 — lower, 100%
- CN(C)CCCNC(=O)c1cc(C(=O)Cc2ccc(Cl)cc2)c[nH]1 — lower, 98%
- Cc1ccc(NC(=S)N(CCCN2CCCC2)Cc2cccn2Cc2ccc(Cl)cc2)cc1 — lower, 104%
- COC(=O)c1cc(NC(=O)c2cc(C(C)(C)C)nn2Cc2cccc(C)c2)ccc1N1CCOCC1 — lower, 99%
- CN(C)CCCNC(=S)N1CCN(c2nc(-c3ccccc3)cs2)CC1 — lower, 102%
- Cn1ccc(=Nc2ccc(NC(=O)c3ccc(N=c4ccn(C)c5ccc([N+](=O)[O-])cc45)cc3)cc2)cc1 — lower, 105%
- O=C(NCCCN1CCN(c2ccc(F)cc2)CC1)Nc1ccc([N+](=O)[O-])cc1 — lower, 107%
- O=C(c1cnn(-c2ccc(Cl)cc2)c1)c1ccccc1O — higher, 110%
- O=C(NC1CCN(Cc2ccccc2)CC1)c1ccc(Oc2cc(Cl)cc(Cl)c2)o1 — lower, 97%
- O=C(NCCC1=CCCCC1)c1ccc(Cl)c([N+](=O)[O-])c1 — lower, 106%
- CC1CN(C(=O)c2ccccc2NS(=O)(=O)c2cccc([N+](=O)[O-])c2)CC(C)O1 (configuration not stated) — lower, 101%
- CC(C)c1ccc(C(=O)NCCCc2ccccc2)cc1 — lower, 98%
- O=C(O)c1cccnc1NC1CCCC1 — the same, 108%
- COc1cccc(NC(=S)NCCCN2CCOCC2)c1 — lower, 106%
- COC(=O)CCc1sc(Nc2ccc(Br)cc2)nc1-c1ccc(OC)cc1 — lower, 106%
- O=C(Cc1cccc2ccccc12)Nc1ccc2oc(-c3ccccc3)nc2c1 — lower, 102%
- CNC(=O)/C(=C\C=C\c1ccccc1)NC(=O)c1ccc([N+](=O)[O-])cc1 — lower, 107%
- COc1ccc(C(=O)NCC(=O)N/N=C/c2ccc([N+](=O)[O-])o2)cc1OC — lower, 93%
- Cc1c(-c2ccccc2)cn2c1-c1ccc(C)n1CC2 — lower, 93%
- Cc1ccc(C)c(CN2CCC(CNC(=O)Nc3ccc(C)c(F)c3)CC2)c1 — lower, 107%
- COc1cc(-c2nc(-c3ccncc3)no2)cc(OC)c1OC — lower, 104%
- Cc1ccc(S(=O)(=O)/N=S(\C)C(C)C)cc1 (configuration not stated) — lower, 101%
- CCOC(=O)Cc1csc(NC(=O)CSc2nc(C)cc(=O)[nH]2)n1 — lower, 99%
- COc1ccc(CNC(=O)C2CCN(S(C)(=O)=O)CC2)cc1 — lower, 102%
- O=C(Cc1cccs1)N/N=C/c1ccc(OCc2ccccc2)cc1 — lower, 104%
- COc1ccc(S(=O)(=O)N2CN(CCc3ccc(OC)c(OC)c3)c3nc4ccccc4nc32)cc1 — lower, 97%
- COc1cc(CC(=O)N/N=C/c2ccccc2)c([N+](=O)[O-])cc1OC — lower, 104%
- FC(F)(F)c1cccc(N/N=C/c2ccccc2)c1 — lower, 105%
- CCOC(=O)CN(C)S(=O)(=O)c1ccc(-c2cc(C(=O)OC)sc2C(F)(F)F)cc1 — lower, 103%
- COc1ccc(C2CC(=O)Nc3cc(C)c(C)cc32)c(OC)c1OC (configuration not stated) — lower, 104%
- O=C(c1ccco1)N1CCN(c2cccc(Cl)c2)CC1 — lower, 100%
- C=C(C)C1CC=C(C)/C(=N\NC(=O)CNc2ccccc2OC)C1 (configuration not stated) — higher, 109%
- CCOC(=O)c1cc2c(nc1NC(=S)Nc1ccccc1)CC(C)(CC)OC2 (configuration not stated) — lower, 102%
- COc1cccc(OCC(=O)NNC(=O)c2cnccn2)c1 — lower, 101%
- CCCn1c(=N)n(CC(=O)c2ccc(Cl)c(Cl)c2)c2ccccc21 — higher, 109%
- Cc1cc(C)c(NC(=O)C[N+](C)(C)CC(O)COc2cccc3ccccc23)c(C)c1 (configuration not stated) — the same, 108%
- CCOC(=O)c1c(-c2ccccc2)csc1NC(=S)NC(=O)c1ccccc1 — lower, 102%
- CCCCN1C(=O)/C(=C(/C#N)C(N)=O)c2ccccc21 — lower, 99%
- CC(=O)Nc1ccc(N2CCOCC2)c(C(=O)Nc2cccc(C)c2)c1 — lower, 105%
- COc1ccccc1NC(=S)N1CCN(c2ccc(F)cc2)CC1 — lower, 102%
- CCCN(CCC)c1nc2c(C)cccn2c(=O)c1/C=C1/SC(=S)N(Cc2ccco2)C1=O — lower, 86%
- O=C(Nc1ccc2ccccc2c1)Nc1ccc2snnc2c1 — lower, 105%
- O=C1NCC(=O)N(Cc2ccccc2)/C1=C/c1ccccc1 — lower, 91%
- O=C(CSc1ccc(-c2ccc(F)cc2)nn1)Nc1ccc2c(c1)OCCO2 — lower, 104%
- CCOc1cc(C(=O)OCC(=O)Nc2cccc(C)c2)ccc1OCC(=O)N1CCOCC1 — lower, 106%
- O=C(CN1C(=O)c2cccnc2Oc2ccc(Cl)cc21)Nc1ccc(F)cc1 — lower, 103%
- O=c1c2ccccc2c(-c2ccccc2)nn1Cc1ccccc1 — lower, 97%
- CCn1cc(CN2CCC(C(=O)Nc3cccc(-c4cccc(Cl)c4)c3)CC2)cn1 — higher, 116%
- CC(=O)N1CCN(S(=O)(=O)c2ccc(C)c([N+](=O)[O-])c2)C1C(C)C (configuration not stated) — lower, 97%
- N=C1/C(=C/c2cccn2-c2cccc([N+](=O)[O-])c2)C(=O)N=C2SC=CN12 — lower, 100%
- Cn1c(=NC(=O)CSCC(=O)N2CCCCC2)sc2ccccc21 — lower, 104%
- CCCCNC(=O)N1CCCC(N(C)CCc2ccc(OC)c(OC)c2)C1 (configuration not stated) — lower, 102%
- O=C(NCc1ccccc1Cl)NC(=O)c1csc([N+](=O)[O-])c1 — lower, 103%
- CC(C)(C)c1nnc(NC(=O)C2c3ccccc3Oc3ccccc32)s1 — lower, 100%
- O=C(/C=C/Nc1ccccc1)c1cnc(-c2ccccc2)s1 — lower, 106%
- Cc1cccc(-c2ncc(CN3CCC(CO)(CCCc4ccccc4)CC3)cn2)c1 — lower, 107%
- CC(C)(C)NC(=O)c1cccc(NC(=O)Cc2ccc(Br)cc2)c1 — lower, 101%
- COCC(C)NC(=O)COc1nncc2ccccc12 (configuration not stated) — lower, 95%
- O=C(COC(=O)CNC(=O)c1ccco1)Nc1ccc(F)cc1 — lower, 103%
- CCOC(=O)c1c(NC(=O)c2ccc(S(=O)(=O)N(C)CC3CCCO3)cc2)sc2c1CC(C)(C)NC2(C)C (configuration not stated) — lower, 99%
- CCN(CC)CCCNC(=O)c1ccc2c(=O)n(Cc3ccc4c(c3)OCO4)c(=S)[nH]c2c1 — lower, 101%
- CN(C)CCCN(C(=O)COc1ccccc1)c1nc2c(Cl)cccc2s1 — the same, 108%
- O=C(O)/C=C\C(=O)Nc1ccc(OCc2ccccc2)cc1 — lower, 98%

For `CCC(=C/c1sc2ccc3ccccc3c2[n+]1C)/C=C1\Sc2ccc3ccccc3c2N1C`, the binding response (% of control) was 29% (active).
In the case of `N#C/C(=C\C1=C(N2CCOCC2)C(=C\c2ccccc2)/CC1)C(=O)Nc1ccccc1F`, the binding response (% of control) is reported as 27% (active).
With `O=C(NNc1c2ccccc2nc2ccccc12)c1cc2ccccc2cc1O` the binding response (% of control) was 51% (active).
`CN(c1ccccc1)c1ccc(/C=c2\s/c(=C(/C#N)C(=O)C(C)(C)C)n(Cc3ccco3)c2=O)cc1` was tested, and the binding response (% of control) was 69% (active).
